Assay results taken from PubChem BioAssay AID1159580 (chemical genetic matrix, 2015).
Values joined by “and” are separate entries in the source; they are usually repeats but may differ in a detail not shown here. Equal values may be shown once. Among all 5,500 compounds or so, about 2,000 (36%) were called active. Inconclusive results (about 18%) are left out. Rule as the data show it: active = normalized growth mostly below about 0.91 (no sharp cut-off); inconclusive = no clear call, values can overlap the other calls; inactive = mostly above about 0.92. Some of the results follow.

Experiment: chemical genetic growth profiling, strain panel (AID 1159580);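 also: tested at 20 µM; growth read once vehicle control cultures reached saturation at 30 °C; 1 = growth at the plate median or of vehicle wells; lower values mean less growth of the strain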
Conditions: S. cerevisiae deletion strains, growth OD

Measured: normalized growth

CC(C)[N+](C)(CCC(C(N)=O)(c1ccccc1)c1ccccc1)C(C)C
inactive: locus YAL013W, strain DEP1, hits give low values 1.01 | locus YAL021C, strain ccr4, hits give low values 0.997 | locus YAL026C, strain drs2, hits give low values 0.999 | locus YAL030W, strain snc1, hits give low values 0.993 | locus YBL061C, strain skt5, hits give low values 0.992 | locus YBR009C, strain hhf1, hits give low values 0.994 | locus YBR021W, strain FUR4, hits give low values 1 | locus YBR023C, strain chs3, hits give low values 0.979 | locus YBR171W, strain sec66, hits give low values 0.987 | locus YBR229C, strain ROT2, hits give low values 1.01 | locus YBR231C, strain swc5, hits give low values 0.991 | locus YBR279W, strain paf1, hits give low values 0.97 | locus YCL011C, strain gbp2, hits give low values 0.966 | locus YCL016C, strain dcc1, hits give low values 0.953 | locus YCL029C, strain bik1, hits give low values 1 | locus YCL061C, strain MRC1, hits give low values 0.97 | locus YCL069W, strain vba3, hits give low values 0.993 | locus YCR088W, strain abp1, hits give low values 0.986 | locus YDL005C, strain med2, hits give low values 0.996 | locus YDL035C, strain GPR1, hits give low values 1.01 | locus YDL040C, strain nat1, hits give low values 0.996 | locus YDL074C, strain BRE1, hits give low values 1.01 | locus YDL101C, strain DUN1, hits give low values 1.01 | locus YDL185W, strain tfp1, hits give low values 0.996 | locus YDL192W, strain arf1, hits give low values 1 | locus YDR001C, strain nth1, hits give low values 0.987 | locus YDR069C, strain doa4, hits give low values 1 | locus YDR101C, strain arx1, hits give low values 0.999 | locus YDR137W, strain rgp1, hits give low values 0.987 | locus YDR150W, strain NUM1, hits give low values 1.01 | locus YDR159W, strain sac3, hits give low values 0.997 | locus YDR162C, strain NBP2, hits give low values 1 | locus YDR195W, strain ref2 1.02 | locus YDR297W, strain sur2, hits give low values 0.991 | locus YDR318W, strain mcm21, hits give low values 0.999 | locus YDR334W, strain swr1, hits give low values 0.981 | locus YDR335W, strain msn5, hits give low values 0.99 | locus YDR388W, hits give low values 1 | locus YDR392W, strain spt3, hits give low values 0.9 | locus YDR502C, strain sam2, hits give low values 0.986 | locus YEL003W, strain gim4, hits give low values 1.01 | locus YEL037C, strain rad23, hits give low values 0.987 | locus YEL061C, strain CIN8 (second series), hits give low values 0.988 | locus YEL061C, strain CIN8, hits give low values 0.999 | locus YER015W, strain faa2, hits give low values 0.995 | locus YER016W, strain bim1, hits give low values 0.998 | locus YER110C, hits give low values 1 | locus YER111C, strain swi4, hits give low values 0.981 | locus YER155C, strain BEM2 (second series), hits give low values 1 | locus YER155C, strain BEM2, hits give low values 1.02 | locus YER167W, strain BCK2, hits give low values 0.999 | locus YFR010W, strain ubp6, hits give low values 0.986 | locus YGL078C, strain dbp3, hits give low values 0.996 | locus YGL086W, strain mad1, hits give low values 1 | locus YGL167C, strain pmr1, hits give low values 0.989 | locus YGL173C, strain kem1, hits give low values 0.998 | locus YGL227W, strain vid30, hits give low values 0.98 | locus YGL240W, strain doc1, hits give low values 1 | locus YGL248W, strain PDE1, hits give low values 1 | locus YGL253W, strain hxk2, hits give low values 0.983 | locus YGR135W, strain pre9, hits give low values 0.978 | locus YGR252W, strain gcn5, hits give low values 0.896 | locus YHR013C, strain ard1, hits give low values 0.961 | locus YHR027C, strain rpn1, hits give low values 0.997 | locus YHR030C, strain SLT2, hits give low values 0.998 and 1 | locus YHR079C, strain IRE1 (second series), hits give low values 0.998 | locus YHR079C, strain IRE1, hits give low values 0.994 | locus YHR094C, strain hxt1, hits give low values 0.995 | locus YHR129C, strain ARP1, hits give low values 1.01 | locus YHR142W, strain chs7, hits give low values 0.939 | locus YHR200W, strain rpn10, hits give low values 1 | locus YIL066C, strain RNR3, hits give low values 1.01 | locus YIL073C, strain SPO22, hits give low values 0.988 | locus YIL125W, strain kgd1, hits give low values 0.993 | locus YIR030C, strain dcg1, hits give low values 1.02 | locus YJL092W, strain hpr5, hits give low values 0.986 | locus YJL095W, strain BCK1 (second series), hits give low values 0.988 | locus YJL095W, strain BCK1, hits give low values 1.01 | locus YJL115W, strain asf1, hits give low values 0.993 | locus YJL129C, strain trk1, hits give low values 0.991 | locus YJL134W, strain LCB3, hits give low values 1.02 | locus YJL154C, strain vps35, hits give low values 1 | locus YJL164C, strain tpk1, hits give low values 0.987 | locus YJL166W, strain qcr8, hits give low values 0.972 | locus YJL168C, strain set2, hits give low values 0.99 | locus YJL187C, strain SWE1 (second series), hits give low values 1.01 | locus YJL187C, strain SWE1, hits give low values 1 | locus YJR043C, strain POL32, hits give low values 1.01 | locus YJR066W, strain TOR1, hits give low values 0.943 | locus YKL009W, strain mrt4, hits give low values 1 | locus YKL068W, hits give low values 0.998 | locus YKL085W, strain MDH1 (second series), hits give low values 0.995 | locus YKL085W, strain MDH1, hits give low values 0.995 | locus YKL160W, strain elf1, hits give low values 0.961 | locus YKL190W, strain CNB1, hits give low values 0.98 | locus YKR001C, strain vps1, hits give low values 0.997 | locus YKR026C, strain gcn3, hits give low values 0.998 | locus YKR091W, strain srl3, hits give low values 0.992 | locus YLL001W, strain dnm1, hits give low values 0.96 | locus YLL026W, hits give low values 0.99 | locus YLL041C, strain sdh2, hits give low values 0.995 | locus YLR027C, strain aat2, hits give low values 0.994 | locus YLR039C, strain RIC1, hits give low values 1.07 | locus YLR058C, strain SHM2, hits give low values 1.01 | locus YLR102C, strain apc9, hits give low values 0.999 | locus YLR113W, strain HOG1, hits give low values 1.04 | locus YLR221C, strain rsa3, hits give low values 0.972 | locus YLR258W, strain gsy2, hits give low values 0.98 | locus YLR262C, strain YPT6 (second series), hits give low values 1 | locus YLR262C, strain YPT6, hits give low values 1.03 | locus YLR268W, strain sec22, hits give low values 0.987 | locus YLR320W, strain mms22, hits give low values 0.971 | locus YLR330W, strain CHS5, hits give low values 1.01 | locus YLR342W, strain FKS1 (second series), hits give low values 1.02 | locus YLR342W, strain FKS1, hits give low values 0.994 | locus YLR357W, strain rsc2, hits give low values 0.971 | locus YLR370C, strain arc18, hits give low values 0.975 | locus YLR371W, strain rom2, hits give low values 0.981 | locus YLR384C, strain iki3, hits give low values 0.991 | locus YLR418C, strain cdc73, hits give low values 0.923 | locus YML016C, strain PPZ1, hits give low values 1.01 | locus YML032C, strain rad52, hits give low values 0.993 | locus YML120C, strain ndi1, hits give low values 0.946 | locus YML124C, strain tub3, hits give low values 0.993 | locus YMR058W, strain fet3, hits give low values 0.998 | locus YMR078C, strain ctf18, hits give low values 1 | locus YMR125W, strain sto1, hits give low values 0.978 | locus YMR129W, hits give low values 0.996 | locus YMR205C, strain PFK2, hits give low values 0.974 | locus YMR223W, strain ubp8, hits give low values 0.987 | locus YMR231W, strain pep5, hits give low values 1 | locus YMR307W, strain GAS1, hits give low values 0.9 | locus YNL067W, strain RPL9B, hits give low values 0.997 | locus YNL071W, strain lat1, hits give low values 0.983 | locus YNL128W, strain TEP1, hits give low values 1.01 | locus YNL153C, strain GIM3, hits give low values 1.01 | locus YNL183C, strain NPR1, hits give low values 0.964 | locus YNL209W, strain ssb2, hits give low values 0.986 | locus YNL233W, strain BNI4, hits give low values 1.01 | locus YNL248C, strain rpa49, hits give low values 0.992 | locus YNL250W, strain rad50, hits give low values 0.987 | locus YNL271C, strain bni1, hits give low values 1 | locus YNL298W, strain CLA4, hits give low values 1 | locus YNL307C, strain MCK1, hits give low values 0.988 | locus YNL322C, strain KRE1 (second series), hits give low values 0.966 | locus YNR049C, strain mso1, hits give low values 0.995 | locus YNR052C, strain pop2, hits give low values 0.995 | locus YOL012C, strain htz1 0.833 | locus YOL147C, strain pex11, hits give low values 1 | locus YOR001W, strain rrp6, hits give low values 1.03 | locus YOR061W, strain CKA2, hits give low values 1.01 | locus YOR069W, strain VPS5, hits give low values 1.01 | locus YOR070C, strain gyp1, hits give low values 1 | locus YOR080W, strain dia2, hits give low values 1 | locus YOR083W, strain WHI5, hits give low values 0.963 | locus YOR106W, strain vam3, hits give low values 0.976 | locus YOR136W, strain idh2, hits give low values 0.985 | locus YOR144C, strain elg1, hits give low values 1 | locus YOR184W, strain ser1, hits give low values 0.979 | locus YOR231W, strain MKK1, hits give low values 0.972 | locus YOR265W, strain rbl2, hits give low values 0.994 | locus YOR270C, strain vph1, hits give low values 0.984 | locus YOR290C, strain snf2, hits give low values 0.923 | locus YOR316C, strain cot1, hits give low values 1.01 | locus YPL051W, strain arl3, hits give low values 0.998 | locus YPL055C, strain LGE1, hits give low values 0.991 | locus YPL078C, strain atp4, hits give low values 0.974 | locus YPL106C, strain sse1, hits give low values 0.961 | locus YPL240C, strain hsp82, hits give low values 1 | locus YPL256C, strain CLN2, hits give low values 1 | locus YPR119W, strain clb2, hits give low values 0.991 | locus YPR141C, strain kar3, hits give low values 0.993 | locus YPR163C, strain tif3, hits give low values 0.998 | locus YPR167C, strain met16, hits give low values 0.979 | strain wtn01, hits give low values 0.98
